# Screening data as filed in PubChem BioAssay.
# Only some compounds are listed: those with a hit (about 12% of all), similar ones and a draw of the others.
# Pf growth 48h = Primary qHTS for delayed death inhibitors of the malarial parasite plastid, 48 hour incubation; actives 5.9% (n = 310,000); Potency, µM (series often up to 28.7 µM), for inactives: top-dose activity change, negative = inhibition, usual class: inhibitors; P. falciparum luciferase growth in erythrocytes, 48 h; AID 504832, 2011; further: on the % scale 0 is the no-effect control and ±100 the full control effect
#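 Read-out is firefly luciferase luminescence from an integrated reporter in P. falciparum, so falling signal marks reduced parasite growth. Infected erythrocytes were at 2% hematocrit and 0.1% parasitemia (final) in Albumax-supplemented RPMI 1640.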
# AmpC no deterg = qHTS Inhibitors of AmpC Beta-Lactamase (assay without detergent); AmpC nitrocefin hydrolysis, absorbance 480 nm, 0.0001% Triton; Potency, µM (doses to about 57.1 µM), without a hit: at the top dose activity change, negative = inhibition, hits mostly inhibitors; actives 0.52% (n = 330,000);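 further: plate controls were no compound for no effect and no enzyme for full effect; nearly all actives have a fitted effect of over 20% in size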
# Target sequence (P00811 whole entry, looked up): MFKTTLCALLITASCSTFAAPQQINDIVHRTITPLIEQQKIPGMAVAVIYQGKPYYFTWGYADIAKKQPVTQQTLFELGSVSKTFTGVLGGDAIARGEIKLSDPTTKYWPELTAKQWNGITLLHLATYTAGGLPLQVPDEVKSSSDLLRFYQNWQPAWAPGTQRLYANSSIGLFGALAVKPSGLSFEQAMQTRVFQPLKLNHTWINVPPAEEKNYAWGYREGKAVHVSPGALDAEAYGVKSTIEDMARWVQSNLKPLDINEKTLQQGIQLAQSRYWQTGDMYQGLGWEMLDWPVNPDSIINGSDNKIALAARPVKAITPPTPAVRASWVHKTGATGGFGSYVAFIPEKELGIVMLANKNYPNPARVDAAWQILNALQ
#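 20 mM phosphate pH 7.0 + 0.01% (detergent screen) or 0.0001% Triton X-100; 5.3 nM AmpC reagent; cpd preinc 15 min RT; nitrocefin (800 uM stock) to start; A480 q20 s × 4 min; Activity was normalised to no-enzyme and no-compound control wells.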
# Pf growth 96h = Primary qHTS for delayed death inhibitors of the malarial parasite plastid, 96 hour incubation; P. falciparum luciferase reporter growth, 96 h; Potency, µM (top dose mostly 28.7 µM), without a hit: at the highest dose activity change, negative = inhibition, usual class: inhibitors; actives 6.9% (n = 320,000); further: on the % scale 0 is the no-effect control and ±100 the full control effect
#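 Cell-based qHTS: luciferase-tagged P. falciparum in erythrocytes (2% hematocrit, 0.05% parasitemia final) incubated with compounds for 96 hours, 37 C, 5% CO2; luciferase detection reagent then added and luminescence measured.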
# AmpC inh detg = qHTS Inhibitors of AmpC Beta-Lactamase (assay with detergent); AmpC hydrolysis of nitrocefin, absorbance 480 nm, 0.01% Triton; P00811; actives 0.041% (n = 370,000); Potency, µM (top dose mostly 114 µM), inactives show at the highest dose activity change, negative = inhibition, hits mostly inhibitors;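 further: 0% = no-compound wells and -100% = no-enzyme wells; nearly all actives have a fitted effect of over 25% in size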
#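 20 mM phosphate pH 7.0 + 0.01% (detergent screen) or 0.0001% Triton X-100; 5.3 nM AmpC reagent; cpd preinc 15 min RT; nitrocefin (800 uM stock) to start; A480 q20 s × 4 min; Activity was normalised to no-enzyme and no-compound control wells.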
# Sm TGR inh = qHTS Assay for the Inhibitors of Schistosoma Mansoni Peroxiredoxins; actives 3% (n = 360,000); AID 485364, 2010; purified TGR, DTNB reduction, TNB absorbance 405 nm; Schistosoma mansoni thioredoxin glutathione reductase (TGR), Q962Y6; Potency, µM (highest dose often 114 µM), for the others: at the highest dose activity change, negative = inhibition, actives largely listed as inhibitors; further: on the % scale 0 is the no-effect control and ±100 the full control effect; nearly all actives have a fitted effect of over 60% in size
#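 Kinetic colorimetric format: TGR-catalysed, NADPH-driven DTNB reduction monitored via TNB absorbance. Enzyme dispensed at 20 nM; compound exposure 15 min at room temperature before reaction start.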
# SARS PLpro yeast = qHTS of Yeast-based Assay for SARS-CoV PLP; S. cerevisiae expressing SARS-CoV PLpro, growth rescue; actives 0.19% (n = 330,000); Potency, µM (doses to about 32.9 µM), for inactives: at the highest dose activity, positive = growth rescue, actives largely listed as activators; calls by dose curve; further: 0% is about no effect; nearly all actives have a fitted effect of over 55% in size
# * marks the source's active call; other numbers are inactive results; ? = inconclusive; . = no result shown. Unless noted, the call rests on the fitted dose curve; in most records, active means well fitted curve in the direction sought with a large enough effect; inconclusive means small, poorly fitted or top-dose-only effect, or another doubt; inactive means no such curve, though single readings can be large; an effect the other way counts as inactive or inconclusive. Potency means the concentration at half of the fitted maximal effect.
SMILES,Pf growth 48h,AmpC no deterg,Pf growth 96h,AmpC inh detg,Sm TGR inh,SARS PLpro yeast
Cc1ccc(CNC(=O)c2ccc(N3CCC4(CC3)CC(c3ccccc3)=NO4)c(NC(=O)c3ccccc3)c2)cc1,4.7µM*,-45%,?,-4%,-3%,-3%
CC(=O)N(CCC(Cc1ccccc1)c1ccc2c(c1)OCO2)Cc1ccc(Cl)cc1 (stereo not given),9.3µM*,41%,8.3µM*,-10%,14%,-6%
CCCNC(=O)c1cnc2sc(N3CCCCCC3)nn2c1=O,.,.,.,11%,-2%,.
O=C(NCCCN1CCN(c2ccccc2F)CC1)C1CC(=O)N(C2CCCC2)C1 (stereo not given),.,34%,12µM*,-10%,2%,-4%
CC(=O)c1ccc(OC(=O)COc2ccccc2Cl)cc1,233%,-14%,19%,-7%,40µM*,-2%
O=C(c1cc(-c2ccccc2Cl)nc2ccccc12)N1CCC1,-11%,-1%,-7%,-13%,0%,6%
Cc1ccc(C(c2ccc(C)o2)c2cccc([N+](=O)[O-])c2O)o1,7.4µM*,-30%,4.7µM*,-5%,?,-35%
CN(C)c1ccc(/C=N/NC(=O)c2ccccc2)cc1,60%,-6%,37%,5%,.,-2%
CCCCn1c(=N)n(CC(=O)c2ccc([N+](=O)[O-])cc2)c2ccccc21,49%,-11%,15%,-10%,1%,-1%
COc1ccc(-c2nc3c4c(ncn3n2)-c2ccccc2CC42CCCC2)cc1,-4%,-28%,9%,-1%,0%,-24%
Oc1sc(C=Nc2ccccc2)c2ccccc12,-27%,?,?,10%,-1%,-22%
Cc1ccc(Cl)cc1Nc1nc(-c2sc(NC(=O)c3ccco3)nc2C)cs1,?,-43%,9.3µM*,-15%,9%,-11%
COc1ccc(NCc2cc3ccc(OC)cc3n(CC(=O)Nc3cccc(OC)c3)c2=O)cc1,.,.,.,-4%,-13%,.
O=C(N/N=C/c1ccc(Sc2nc3ccccc3s2)c([N+](=O)[O-])c1)c1ccccn1,?,-32%,10µM*,-1%,-24%,1%
Cc1ccccc1C[C@H](C(=O)O)N1C(=O)c2ccc(C(=O)O)cc2C1=O,8%,-29%,1%,?,9%,2%
COc1ccc(OC)c(C(C)NC(=O)Cn2c(=O)cc(C)c3c(C)nn(-c4ccc(C)cc4)c32)c1 (stereo not given),.,.,.,-9%,0%,.
CC(C)CCNC(=S)Nc1ccccn1,-18%,-18%,-15%,-1%,45µM*,?
Fc1ccc(NC(=S)NCc2ccc3c(c2)OCO3)cc1,-5%,-36%,40%,-9%,-14%,0%
CCc1ccc(OCC(=O)NC2CC(C)(C)NC(C)(C)C2)cc1,?,-15%,6.6µM*,-14%,-2%,-1%
O=C(NCc1nnc(SCc2ccc(F)cc2)n1-c1ccccc1)C12CC3CC(CC(C3)C1)C2,9.3µM*,80%,?,-2%,-3%,-3%
Cc1ccnc(NC(=O)c2cccc(NC(=O)CC3SC(N4CCCCC4)=NC3=O)c2)c1 (stereo not given),?,93%,8.3µM*,0%,1%,0%
O=C(NCc1ccccn1)c1cccc([N+](=O)[O-])c1,?,-3%,?,-3%,0%,-2%
O=C(CCc1ccccc1)Nc1nc2nc(-c3ccccc3)cc(=O)n2[nH]1,13%,-33%,70%,?,5%,-1%
